High-throughput results: PubChem, National Center for Advancing Translational Sciences (NCATS)
In the library only some 5.7% were active in any assay of this set; here they are far more common.
HT1080 IDH1KD tx – kills HT-1080 cells with IDH1 knockdown; 2% of 360,000 active; Potency, µM (top dose mostly 46.1 µM), usual class: cytotoxic; HT-1080 IDH1 knockdown viability, ATP luminescence, 48 h
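Cytotoxicity counter-line: IDH1KD HT-1080, 48 h, CellTiter-Glo. Curves classed by r2, magnitude and activity.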
KB-3-1 cytotox – kills parental KB-3-1 adenocarcinoma cells. KB-3-1 viability, CellTiter-Glo ATP luminescence, 72 h. Potency, µM (highest dose often 46.1 µM), most hits filed as cytotoxic. 1.4% of 400,000 active. AID 1347075; also: nearly all actives have a fitted effect of over 60% in size
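Luminescent ATP read-out (CellTiter-Glo) measures survival of drug-naive KB-3-1 cells after 72 h compound exposure at 37 °C. Titration series was screened from lowest to highest concentration, with DMSO vehicle plates as background controls.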
KB-V1 cytotox – KB-V1 MDR subline cytotoxicity. KB-V1 MDR cells viability, CellTiter-Glo, 72 h. AID 1347076. Potency, µM (doses to about 46.1 µM), hits mostly cytotoxic. 3.4% of 400,000 active; also: nearly all actives have a fitted effect of over 60% in size
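Cytotoxicity via CellTiter-Glo luminescence after 72 h compound exposure at 37 degrees C. Cells: drug-selected KB-V1 line, DMEM phenol-red free plus 10% FBS. Compounds tested at multiple concentrations; normalized data fitted to concentration-effect curves.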
HT1080-NT tox – kills 2HG-producing HT-1080-NT fibrosarcoma cells; Potency, µM (series often up to 46.1 µM), hits mostly cytotoxic; 1.6% of 360,000 active; HT-1080-NT fibrosarcoma viability, CellTiter-Glo ATP luminescence, 48 h;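 also: NT is the 2HG producing partner of a matched IDH1 knockdown line; nearly all actives have a fitted effect of over 55% in size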
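750 cells/well, RPMI + 5% FBS; 2 h settle, compound pin-transfer, 48 h at 37 degrees C. CellTiter-Glo 10 min RT, luminescence. Normalized to DMSO and media-only wells.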
A number is an active result; . = inactive; ? = inconclusive; / = no result given. Calls follow the shape of the dose curve; as a rule, active = well fitted curve in the direction sought with a large enough effect; inconclusive = small, poorly fitted or top-dose-only effect, or another doubt; inactive = no such curve, though single readings can be large; an effect the other way counts as inactive or inconclusive.

SMILES	HT1080 IDH1KD tx	KB-3-1 cytotox	KB-V1 cytotox	HT1080-NT tox
Cc1cccn2c(=O)c(C(=O)N3CCN(c4ccccc4)CC3)cnc12	/	.	.	/
CCC1=Nc2cc(C(=O)NCCN(CC)CC)ccc2Sc2ccccc21	/	.	.	/
c1ccc(CNc2nc(CN3CCOCC3)nc3scc(-c4ccccc4)c23)cc1	.	.	.	.
OC(c1ccc2ccccc2c1)c1ncc(-c2cccc3ccccc23)[nH]1 (stereo unspecified)	26µM	?	?	18µM
CCCSC1=NC2(CCN(C(=O)NC3CCCCC3)CC2)N=C1c1ccc(Cl)cc1	/	.	.	/
COc1cc(-c2nc3n(n2)C(c2ccc(F)cc2)C(C(N)=O)=C(C)N3)cc(OC)c1OC (stereo unspecified)	/	.	.	/
Cc1ccc(C)c(Cn2c(-c3cccs3)nc3ccccc32)c1	/	.	.	/
COc1ccc(-c2cc(C(C)=O)c(C)n2CCC(=O)Nc2ccc(C(F)(F)F)cc2)cc1	/	?	.	/
N#Cc1c(-c2ccccc2)c(-c2ccccc2)nn(CC(=O)NNC(=O)Nc2ccc(Cl)c(Cl)c2)c1=O	15µM	?	.	21µM
Cc1onc(-c2c(F)cccc2Cl)c1C(=O)c1ccccc1O	26µM	?	.	?
COc1ccc(-n2c(=O)c3c4c(sc3n(Cc3ccc(F)cc3)c2=O)CN(C(C)=O)CC4)c(OC)c1	/	.	.	/
C=CCSc1nccc(-c2nn(-c3ccc(C)cc3)ccc2=O)n1	?	6.5µM	3.7µM	?
COCCNC(=O)c1ccc(-n2c(SCc3cc(F)ccc3F)nc3ccccc3c2=O)cc1	.	?	5.8µM	.
C=CC[n+]1c(-c2ccc(Cl)cc2Cl)csc1Nc1ccc(NC(C)=O)cc1	18.4µM	?	.	?
Cc1cccc(C)c1Cn1c(C)c(C(=O)NCc2ccc([N+](=O)[O-])cc2)sc1=O	?	?	2.59µM	?
Fc1ccccc1CNCCC(Cc1ccccc1)c1ccc2c(c1)OCO2 (stereo unspecified)	?	?	?	16µM
C/C=C1\NC(=O)[C@H](CC(N)=O)N(C)C(=O)C([C@@H](C)O)NC(=O)C(CCCc2ccc(OC)cc2)NC(=O)[C@H](C(C)C)NC(=O)/C(=C\C)NC(=O)[C@H](O)[C@@H](C[C@@H](O)CCCCCCC)NC(=O)[C@H](C)NC(=O)CN(C)C(=O)[C@H](CCC(N)=O)NC1=O (stereo partly specified)	?	16µM	.	.
COc1ccc(NC(=O)c2cc(S(=O)(=O)N3CCCCCC3)cn2C)cc1Cl	/	.	.	/
Oc1ccc(-c2csc(-c3c[nH]c4ccccc34)n2)c(O)c1	?	18µM	?	?
Cc1ccc(C)c(Cn2c(=O)cc(C)c3c(C)nn(C)c32)c1	/	.	?	/
CC(C)C1CC(CCNCc2ccc(N(C)C)cc2)(c2ccccc2)CCO1 (stereo unspecified)	?	20.6µM	?	.
COc1cccc(NC(=O)C2=C(C)C(=O)OC23CCN(C(C)=O)CC3)c1	/	.	?	/
CN(C)S(=O)(=O)c1cccc(NC(=O)c2cncc(Br)c2)c1	.	.	15µM	.
CCCS(=O)(=O)NCCc1cc2c(OC)ccc(OC)c2[nH]c1=O	.	.	?	.
O=C(CNc1ccccc1-c1ccccc1)NCc1ccccc1	.	.	16.4µM	.
SMILES	HT1080 IDH1KD tx	KB-3-1 cytotox	KB-V1 cytotox	HT1080-NT tox
COc1cc2nc(NC3CCN(C)CC3)nc(N3CCCN(C)CC3)c2cc1OC	.	/	/	.
O=C(C[n+]1ccncc1)c1cccc([N+](=O)[O-])c1	/	.	.	/
CN1CCN(CCCNC(=O)c2ccc(/C=C3\Sc4ccccc4N(Cc4ccc(F)cc4)C3=O)cc2)CC1	.	.	.	.
O=C(Nc1ccc2ccccc2c1)Nc1nnc(-c2ccccc2F)s1	/	?	.	/
CC(C)OCCCNC(=O)CN1C(=O)c2ccccc2Sc2ncccc21	/	.	.	/
O=C(Nc1ccc2c(c1)OCO2)c1ccc2c(c1)OCO2	.	.	.	.
COc1ccc(-c2cc(C)no2)cc1S(=O)(=O)NCc1cccs1	/	?	.	/
CCOCCCNC(=O)c1ccc2c(c1)N=C(CC)c1cc(Br)ccc1S2	0.092µM	1µM	0.52µM	?
CCOc1ccc(C(=O)COC(=O)Cc2n[nH]c(=O)c3ccccc23)cc1	5.2µM	4.1µM	4.6µM	6.5µM
CCOc1cccc(C2C=C(c3ccc4c(c3)OCO4)NC(c3ccc(F)cc3)N2)c1O (stereo unspecified)	/	.	.	/
Cc1ccc(S(=O)(=O)N2CCN(c3nc(-c4cccs4)nc4nc[nH]c34)CC2)cc1	.	/	/	.
Cc1ccc(N2C(=O)CSC23C(=O)N(CC(=O)NC2CCCCC2)c2ccccc23)cc1 (stereo unspecified)	/	.	18.4µM	/
Oc1ccc(N=Nc2ccc3c(c2)OCCO3)c2ncccc12	3.7µM	.	?	?
COc1cccc(C(=O)Nc2ccc3nc(SCC(=O)N4CCc5ccccc54)sc3c2)c1	/	.	.	/
